Assay results published in PubChem BioAssay (NCI).
Where “and” joins values, the source holds several entries; their conditions need not be identical. Identical values can stand only once. This is part of a sample that, as a whole, favours compounds with a hit. Of some 83,000 tested, about 20% had one in any assay.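 Compound tested at a single concentration for 48 hours in 96-well plates; a percent growth value below 10 was scored as active.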 Calls of active or inactive are those of the source.

Columns and labels:
Assay in all cases: NCI-60 one-dose screen, 48 h (100 = growth as untreated, 0 = no growth, -100 = all killed)
Conditions in all cases: 10 µM unless noted
[1] = system: NCI-H226 lung
[2] = system: NCI-H322M lung
[3] = system: HOP-62 NSCLC
[4] = system: NCI-H460 lung
[5] = system: HOP-92 NSCLC
[6] = system: NCI-H522 lung
[7] = system: A549/ATCC NSCLC
[8] = system: 786-0 renal
[9] = system: COLO 205 colon
[10] = system: DU-145 prostate
[11] = system: K-562 leukemia
[12] = system: MALME-3M melanoma
[13] = system: MDA-MB-231 breast
[14] = system: RXF 393 renal
[15] = system: SF-268 CNS
[16] = system: SF-295 CNS
[17] = system: SF-539 CNS
[18] = system: UACC-257 melanoma
[19] = system: M14 melanoma
[20] = system: NCI-H23 lung

Compound | growth [1] | growth [2] | growth [3] | growth [4] | growth [5] | growth [6] | growth [7] | growth [8] | growth [9] | growth [10] | growth [11] | growth [12] | growth [13] | growth [14] | growth [15] | growth [16] | growth [17] | growth [18] | growth [19] | growth [20]
O=[N+]([O-])c1ccc(OCc2ccc(S(=O)(=O)F)c(Cl)c2)c(Cl)c1 | 93.4% (inactive) | 116% (inactive) | 106% (inactive) | 115% (inactive) | 77.5% (inactive) | 89.1% (inactive) | 110% (inactive) | 79.9% (inactive) | 101% (inactive) | 118% (inactive) | 99% (inactive) | 98.6% (inactive) | 85.9% (inactive) | 114% (inactive) | 95.8% (inactive) | 106% (inactive) | 93.6% (inactive) | 118% (inactive) | 96.9% (inactive) | 
O=S(OO)c1cc(Cl)c(O)c(Cl)c1 (configuration not stated) | 109% (inactive) |  | 105% (inactive) | 102% (inactive) | 92.1% (inactive) | 102% (inactive) | 94.7% (inactive) | 97.1% (inactive) | 117% (inactive) | 113% (inactive) | 107% (inactive) | 115% (inactive) | 110% (inactive) | 106% (inactive) | 103% (inactive) | 94.3% (inactive) | 95.7% (inactive) | 99.6% (inactive) | 107% (inactive) | 101% (inactive)
COC(=O)CCP(CCC(=O)OC)c1ccccc1 | 104% (inactive) |  | 111% (inactive) | 111% (inactive) | 109% (inactive) | 102% (inactive) | 96.8% (inactive) | 102% (inactive) | 118% (inactive) | 110% (inactive) | 111% (inactive) |  | 117% (inactive) | 108% (inactive) | 103% (inactive) | 99.4% (inactive) | 101% (inactive) | 99.7% (inactive) | 101% (inactive) | 102% (inactive)
CC(C)COC(=O)Cc1ccccc1 | 99.4% (inactive) |  | 101% (inactive) | 109% (inactive) | 95.1% (inactive) | 99% (inactive) | 105% (inactive) | 104% (inactive) | 106% (inactive) | 115% (inactive) | 109% (inactive) | 94.4% (inactive) | 120% (inactive) | 102% (inactive) | 104% (inactive) | 111% (inactive) | 97.5% (inactive) | 104% (inactive) | 103% (inactive) | 106% (inactive)
CC[C@H](C)[C@H](NC(=O)[C@H]1CCCCN1C)C(=O)N(C)[C@H](C(=O)NC12CC(C(=O)N[C@@H](Cc3ccccc3)C[C@H](C)C(=O)OC)(C1)C2)C(C)C | 98.8% (inactive) |  | 92.8% (inactive) | 101% (inactive) | 98.4% (inactive) | 74.2% (inactive) | 92% (inactive) | 103% (inactive) | 110% (inactive) | 105% (inactive) | 98.2% (inactive) | 106% (inactive) | 110% (inactive) | 108% (inactive) | 90.2% (inactive) | 102% (inactive) | 100% (inactive) | 102% (inactive) | 101% (inactive) | 97.7% (inactive)
Oc1ccccc1C=NCCN=Cc1ccccc1O | 99.5% (inactive) |  | 96.9% (inactive) | 107% (inactive) | 99.6% (inactive) | 92.3% (inactive) | 98.7% (inactive) | 106% (inactive) | 118% (inactive) | 108% (inactive) | 112% (inactive) | 113% (inactive) | 101% (inactive) | 109% (inactive) | 97% (inactive) | 101% (inactive) | 106% (inactive) | 96.4% (inactive) | 102% (inactive) | 99.8% (inactive)
Clc1ccc(COC(Cn2ccnc2)c2ccc(Cl)cc2Cl)c(Cl)c1 (configuration not stated) | 68.3% (inactive) and 75.9% (inactive) |  | 71.3% (inactive) and 84.9% (inactive) | 56.8% (inactive) and 55.9% (inactive) | -1.54% (active) and 14.5% (inactive) | 39% (inactive) and 41.5% (inactive) | 37.3% (inactive) and 12.5% (inactive) | 48.9% (inactive) and 49.6% (inactive) | 57.2% (inactive) and 57.9% (inactive) | 76.8% (inactive) and 69.8% (inactive) | 25.5% (inactive) and 13.7% (inactive) | 56.1% (inactive) and 75.3% (inactive) | 49.5% (inactive) and 66.9% (inactive) | 72.1% (inactive) and 10.9% (inactive) | 70.2% (inactive) and 77.8% (inactive) | 30.4% (inactive) and 51.3% (inactive) | 80.4% (inactive) and 70.1% (inactive) | 61.2% (inactive) and 48% (inactive) | 29.2% (inactive) | 40.6% (inactive) and 25.2% (inactive)
